Assay results reported in the supplement of paper PMC11732987, “Enantioselective OTUD7B fragment discovery through chemoproteomics screening and high-throughput optimisation” (Communications Chemistry, 2025).

What was measured:
Assay in all cases: log2 ratio of Biotin-Ahx-Ub-VS probe labelling (fragment/DMSO); higher = less target engagement (more negative = stronger competition), active = hit call of the paper (q ≤ 0.05, log2 ratio ≤ -1)
Details in all cases: compound concentration: 200 uM; treatment time: 3 h
USP34 = USP34 (UniProt Q70CQ2)
Chain of USP34 (Q70CQ2 whole entry, the tested form may be a part): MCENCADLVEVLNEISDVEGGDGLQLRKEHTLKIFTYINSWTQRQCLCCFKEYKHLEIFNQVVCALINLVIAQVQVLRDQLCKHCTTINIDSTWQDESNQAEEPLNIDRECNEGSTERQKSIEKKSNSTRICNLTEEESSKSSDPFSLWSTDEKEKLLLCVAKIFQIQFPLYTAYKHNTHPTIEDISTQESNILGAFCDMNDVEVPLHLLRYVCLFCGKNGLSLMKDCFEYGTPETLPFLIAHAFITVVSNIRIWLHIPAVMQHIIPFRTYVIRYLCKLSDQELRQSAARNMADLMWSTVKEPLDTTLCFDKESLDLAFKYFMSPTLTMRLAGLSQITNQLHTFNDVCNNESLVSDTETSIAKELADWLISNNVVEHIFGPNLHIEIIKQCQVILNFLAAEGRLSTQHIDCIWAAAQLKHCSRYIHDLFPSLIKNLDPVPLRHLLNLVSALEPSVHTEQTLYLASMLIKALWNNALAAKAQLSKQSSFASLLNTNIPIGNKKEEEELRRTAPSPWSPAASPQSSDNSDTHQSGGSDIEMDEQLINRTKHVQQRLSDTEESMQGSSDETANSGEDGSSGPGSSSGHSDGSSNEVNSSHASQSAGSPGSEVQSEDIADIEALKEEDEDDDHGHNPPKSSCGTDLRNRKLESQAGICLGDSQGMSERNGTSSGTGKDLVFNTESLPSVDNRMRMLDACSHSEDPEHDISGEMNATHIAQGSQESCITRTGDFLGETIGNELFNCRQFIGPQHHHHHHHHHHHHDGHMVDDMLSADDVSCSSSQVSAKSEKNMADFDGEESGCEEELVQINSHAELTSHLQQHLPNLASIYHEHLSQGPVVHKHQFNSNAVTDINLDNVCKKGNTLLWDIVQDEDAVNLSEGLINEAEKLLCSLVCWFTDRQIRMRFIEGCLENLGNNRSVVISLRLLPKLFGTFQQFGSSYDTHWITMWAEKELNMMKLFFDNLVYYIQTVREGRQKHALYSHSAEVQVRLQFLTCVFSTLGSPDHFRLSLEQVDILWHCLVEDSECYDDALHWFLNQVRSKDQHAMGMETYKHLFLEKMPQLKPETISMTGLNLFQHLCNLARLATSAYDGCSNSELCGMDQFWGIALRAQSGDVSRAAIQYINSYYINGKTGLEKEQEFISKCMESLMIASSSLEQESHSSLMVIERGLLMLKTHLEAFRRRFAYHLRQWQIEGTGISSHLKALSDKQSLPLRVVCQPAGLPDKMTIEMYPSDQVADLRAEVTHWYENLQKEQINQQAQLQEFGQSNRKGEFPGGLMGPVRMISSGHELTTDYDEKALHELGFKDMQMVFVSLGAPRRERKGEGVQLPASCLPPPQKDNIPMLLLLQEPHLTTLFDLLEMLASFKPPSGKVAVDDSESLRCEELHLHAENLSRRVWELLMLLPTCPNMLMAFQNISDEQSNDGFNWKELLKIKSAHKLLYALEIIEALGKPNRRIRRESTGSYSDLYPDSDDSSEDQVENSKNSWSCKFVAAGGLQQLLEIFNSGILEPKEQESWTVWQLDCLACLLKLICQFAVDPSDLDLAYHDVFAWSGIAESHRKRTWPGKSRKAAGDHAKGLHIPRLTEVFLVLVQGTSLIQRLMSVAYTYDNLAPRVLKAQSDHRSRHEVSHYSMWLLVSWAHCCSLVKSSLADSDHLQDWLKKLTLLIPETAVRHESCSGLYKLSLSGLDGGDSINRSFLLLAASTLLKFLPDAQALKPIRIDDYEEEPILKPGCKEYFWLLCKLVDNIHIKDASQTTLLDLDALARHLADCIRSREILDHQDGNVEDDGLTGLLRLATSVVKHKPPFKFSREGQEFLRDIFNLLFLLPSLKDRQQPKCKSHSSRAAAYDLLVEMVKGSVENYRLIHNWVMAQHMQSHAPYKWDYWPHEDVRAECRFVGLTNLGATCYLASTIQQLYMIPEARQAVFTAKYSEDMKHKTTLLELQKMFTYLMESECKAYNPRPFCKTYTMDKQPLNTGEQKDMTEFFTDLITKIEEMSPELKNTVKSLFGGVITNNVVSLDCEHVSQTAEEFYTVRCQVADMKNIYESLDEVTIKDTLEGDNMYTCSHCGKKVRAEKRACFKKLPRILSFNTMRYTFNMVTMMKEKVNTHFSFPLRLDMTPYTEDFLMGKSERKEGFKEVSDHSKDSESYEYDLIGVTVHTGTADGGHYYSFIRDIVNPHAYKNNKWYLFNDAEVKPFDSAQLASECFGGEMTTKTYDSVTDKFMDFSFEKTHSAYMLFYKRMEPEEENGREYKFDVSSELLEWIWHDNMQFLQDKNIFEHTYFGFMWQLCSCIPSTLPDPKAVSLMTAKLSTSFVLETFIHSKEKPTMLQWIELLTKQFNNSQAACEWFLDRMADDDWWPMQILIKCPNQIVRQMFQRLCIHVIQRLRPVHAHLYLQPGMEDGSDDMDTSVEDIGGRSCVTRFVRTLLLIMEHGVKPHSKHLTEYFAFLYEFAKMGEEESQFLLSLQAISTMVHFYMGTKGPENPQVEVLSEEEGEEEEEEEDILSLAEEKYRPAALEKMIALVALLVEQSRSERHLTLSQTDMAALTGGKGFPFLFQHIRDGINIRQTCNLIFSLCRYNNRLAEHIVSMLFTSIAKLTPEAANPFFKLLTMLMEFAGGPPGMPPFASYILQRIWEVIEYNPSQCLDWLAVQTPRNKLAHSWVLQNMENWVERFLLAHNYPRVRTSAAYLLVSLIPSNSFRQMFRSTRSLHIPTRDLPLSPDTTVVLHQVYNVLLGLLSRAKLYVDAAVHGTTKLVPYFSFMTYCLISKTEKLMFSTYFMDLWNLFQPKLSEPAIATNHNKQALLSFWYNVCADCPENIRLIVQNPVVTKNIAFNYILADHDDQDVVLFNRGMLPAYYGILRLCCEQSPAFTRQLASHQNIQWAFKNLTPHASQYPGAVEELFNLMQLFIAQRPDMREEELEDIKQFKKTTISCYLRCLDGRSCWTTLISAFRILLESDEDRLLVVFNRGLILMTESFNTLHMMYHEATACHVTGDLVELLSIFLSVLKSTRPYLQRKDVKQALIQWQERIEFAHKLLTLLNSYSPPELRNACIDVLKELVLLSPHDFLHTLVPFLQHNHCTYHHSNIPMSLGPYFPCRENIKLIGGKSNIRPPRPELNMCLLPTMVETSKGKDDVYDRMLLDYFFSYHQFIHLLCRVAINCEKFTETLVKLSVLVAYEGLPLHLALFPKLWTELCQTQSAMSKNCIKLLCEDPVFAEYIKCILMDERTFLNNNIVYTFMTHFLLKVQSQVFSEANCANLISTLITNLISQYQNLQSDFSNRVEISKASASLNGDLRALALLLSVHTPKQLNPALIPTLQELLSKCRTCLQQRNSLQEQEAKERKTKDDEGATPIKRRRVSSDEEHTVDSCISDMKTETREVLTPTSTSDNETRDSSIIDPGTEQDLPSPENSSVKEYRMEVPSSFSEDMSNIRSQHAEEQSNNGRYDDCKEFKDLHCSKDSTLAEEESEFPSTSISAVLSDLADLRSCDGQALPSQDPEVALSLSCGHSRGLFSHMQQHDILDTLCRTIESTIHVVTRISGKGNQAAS
How it was run: (§1)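 Labelled DUBs from HEK293T lysate were NeutrAvidin-enriched, digested with LysC and trypsin, and run by diaPASEF LC-MS/MS. Before that, each 495 µg sample in Tris/CHAPS/IGEPAL buffer with protease inhibitors was treated in triplicate with fragment at 200 µM or vehicle for 3 h, then with Biotin-Ahx-Ub-VS at 0.5 µM final for 1 h. Values are average log2 ratios of fragment over vehicle by unpaired t-test, based on global-median-normalised Spectronaut label-free quantities from proteins with ≥2 unique peptides.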

USP36 = target: T1, USP36 (UniProt Q9P275)
T1 sequence (whole entry): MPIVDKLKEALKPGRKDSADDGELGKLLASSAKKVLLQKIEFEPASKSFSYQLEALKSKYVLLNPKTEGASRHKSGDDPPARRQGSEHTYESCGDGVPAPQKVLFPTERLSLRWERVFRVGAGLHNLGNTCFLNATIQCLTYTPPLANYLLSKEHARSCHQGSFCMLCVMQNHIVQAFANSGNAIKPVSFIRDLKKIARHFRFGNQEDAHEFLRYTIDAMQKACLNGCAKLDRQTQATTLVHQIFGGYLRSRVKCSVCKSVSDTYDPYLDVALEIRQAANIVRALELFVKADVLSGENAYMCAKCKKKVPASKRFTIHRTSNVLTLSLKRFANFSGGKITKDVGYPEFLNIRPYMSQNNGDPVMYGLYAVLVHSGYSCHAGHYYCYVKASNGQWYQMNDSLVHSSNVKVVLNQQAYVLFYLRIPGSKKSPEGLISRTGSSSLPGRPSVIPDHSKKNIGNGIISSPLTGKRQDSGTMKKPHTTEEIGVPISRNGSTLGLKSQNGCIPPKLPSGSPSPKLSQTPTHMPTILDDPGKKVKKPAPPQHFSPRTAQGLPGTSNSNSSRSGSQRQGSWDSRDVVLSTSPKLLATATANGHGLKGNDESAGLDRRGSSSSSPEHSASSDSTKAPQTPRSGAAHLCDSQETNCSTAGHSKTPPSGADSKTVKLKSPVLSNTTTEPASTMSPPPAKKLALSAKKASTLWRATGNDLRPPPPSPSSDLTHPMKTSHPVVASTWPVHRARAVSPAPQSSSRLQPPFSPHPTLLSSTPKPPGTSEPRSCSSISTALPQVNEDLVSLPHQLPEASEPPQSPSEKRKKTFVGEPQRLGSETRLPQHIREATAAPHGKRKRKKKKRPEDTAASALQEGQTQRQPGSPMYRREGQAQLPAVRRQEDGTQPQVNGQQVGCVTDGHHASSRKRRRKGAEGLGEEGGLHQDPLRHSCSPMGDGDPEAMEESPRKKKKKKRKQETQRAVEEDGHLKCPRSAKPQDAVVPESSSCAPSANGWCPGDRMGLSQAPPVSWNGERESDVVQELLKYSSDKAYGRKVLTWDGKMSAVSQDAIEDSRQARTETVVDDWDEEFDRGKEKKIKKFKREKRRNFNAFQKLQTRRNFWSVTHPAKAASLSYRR
How it was run: as §1

USP38 = target: T2, USP38 (UniProt Q8NB14)
T2 sequence (whole entry): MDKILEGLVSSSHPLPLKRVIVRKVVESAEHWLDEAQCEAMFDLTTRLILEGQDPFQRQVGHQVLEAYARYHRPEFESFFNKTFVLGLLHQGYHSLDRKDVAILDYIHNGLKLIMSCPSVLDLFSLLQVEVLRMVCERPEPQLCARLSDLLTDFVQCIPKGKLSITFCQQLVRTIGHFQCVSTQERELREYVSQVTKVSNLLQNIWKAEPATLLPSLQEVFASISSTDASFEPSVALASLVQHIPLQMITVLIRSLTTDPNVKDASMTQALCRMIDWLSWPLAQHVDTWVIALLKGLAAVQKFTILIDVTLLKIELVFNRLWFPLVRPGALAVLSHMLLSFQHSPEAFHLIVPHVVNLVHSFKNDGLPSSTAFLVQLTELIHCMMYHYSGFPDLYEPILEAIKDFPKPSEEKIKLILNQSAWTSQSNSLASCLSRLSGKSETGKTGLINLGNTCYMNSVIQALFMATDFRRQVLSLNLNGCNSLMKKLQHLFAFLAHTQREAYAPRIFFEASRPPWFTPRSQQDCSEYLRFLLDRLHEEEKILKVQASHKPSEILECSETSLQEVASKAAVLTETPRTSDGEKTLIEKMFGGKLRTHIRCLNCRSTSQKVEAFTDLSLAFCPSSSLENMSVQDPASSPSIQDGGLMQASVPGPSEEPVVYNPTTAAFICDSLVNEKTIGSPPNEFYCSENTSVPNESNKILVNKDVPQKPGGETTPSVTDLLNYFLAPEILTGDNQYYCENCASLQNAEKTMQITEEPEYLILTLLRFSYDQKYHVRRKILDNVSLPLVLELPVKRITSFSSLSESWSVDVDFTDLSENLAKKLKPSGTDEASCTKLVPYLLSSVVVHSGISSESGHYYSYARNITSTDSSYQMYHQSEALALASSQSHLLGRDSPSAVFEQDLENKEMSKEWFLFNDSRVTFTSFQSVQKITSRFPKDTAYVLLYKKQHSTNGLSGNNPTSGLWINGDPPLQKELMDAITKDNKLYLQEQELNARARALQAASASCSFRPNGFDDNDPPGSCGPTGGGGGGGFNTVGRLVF
How it was run: as §1

USP39 = target: T3, USP39 (UniProt Q53GS9)
T3 sequence (whole entry): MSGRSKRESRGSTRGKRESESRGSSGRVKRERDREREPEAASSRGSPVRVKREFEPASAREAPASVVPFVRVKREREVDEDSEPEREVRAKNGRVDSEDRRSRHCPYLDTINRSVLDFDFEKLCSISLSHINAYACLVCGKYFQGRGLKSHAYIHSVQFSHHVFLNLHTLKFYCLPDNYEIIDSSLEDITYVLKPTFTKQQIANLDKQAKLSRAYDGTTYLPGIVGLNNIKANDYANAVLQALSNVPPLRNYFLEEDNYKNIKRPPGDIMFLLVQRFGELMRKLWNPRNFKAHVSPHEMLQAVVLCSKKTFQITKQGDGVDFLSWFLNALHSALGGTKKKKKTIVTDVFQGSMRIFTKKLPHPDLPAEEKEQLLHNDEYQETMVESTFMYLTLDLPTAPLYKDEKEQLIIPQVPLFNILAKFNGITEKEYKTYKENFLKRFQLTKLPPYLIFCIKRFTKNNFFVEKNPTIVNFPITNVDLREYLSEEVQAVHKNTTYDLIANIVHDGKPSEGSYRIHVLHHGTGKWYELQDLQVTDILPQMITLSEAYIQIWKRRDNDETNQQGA
How it was run: as §1

USP4 = target: T4, USP4 (UniProt Q13107)
T4 sequence (whole entry): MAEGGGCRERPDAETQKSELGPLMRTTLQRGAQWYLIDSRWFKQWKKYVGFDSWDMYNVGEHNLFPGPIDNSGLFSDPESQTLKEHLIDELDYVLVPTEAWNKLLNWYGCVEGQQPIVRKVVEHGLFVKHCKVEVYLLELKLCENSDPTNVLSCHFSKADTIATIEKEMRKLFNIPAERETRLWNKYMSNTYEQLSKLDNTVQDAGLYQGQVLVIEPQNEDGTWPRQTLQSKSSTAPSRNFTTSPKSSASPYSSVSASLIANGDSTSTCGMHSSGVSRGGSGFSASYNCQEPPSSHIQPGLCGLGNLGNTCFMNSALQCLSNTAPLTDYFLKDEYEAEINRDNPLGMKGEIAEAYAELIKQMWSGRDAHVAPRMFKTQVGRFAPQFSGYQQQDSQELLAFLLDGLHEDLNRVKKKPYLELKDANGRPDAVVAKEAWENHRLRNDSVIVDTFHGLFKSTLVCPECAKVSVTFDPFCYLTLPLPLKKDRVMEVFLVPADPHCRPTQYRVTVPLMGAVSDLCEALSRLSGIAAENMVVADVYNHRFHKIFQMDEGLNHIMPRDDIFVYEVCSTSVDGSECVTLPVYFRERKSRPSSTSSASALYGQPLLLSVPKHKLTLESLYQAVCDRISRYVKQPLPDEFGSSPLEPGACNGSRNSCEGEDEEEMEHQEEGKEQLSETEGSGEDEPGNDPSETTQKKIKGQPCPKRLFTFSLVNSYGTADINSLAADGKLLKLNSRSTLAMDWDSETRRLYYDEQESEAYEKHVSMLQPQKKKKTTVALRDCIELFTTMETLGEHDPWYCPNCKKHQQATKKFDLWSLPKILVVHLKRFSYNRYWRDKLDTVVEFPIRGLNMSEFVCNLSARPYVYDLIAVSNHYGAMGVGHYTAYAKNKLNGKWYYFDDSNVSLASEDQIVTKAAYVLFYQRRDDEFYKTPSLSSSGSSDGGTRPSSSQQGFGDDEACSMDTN
How it was run: as §1

Measured: log2 ratio of Biotin-Ahx-Ub-VS probe labelling

Cc1ccccc1C1(CNC(=O)CCl)CCOCC1
inactive: USP34 0.051 | USP36 0.0925 | USP38 -0.0365 | USP39 -0.165 | USP4 -0.221
